From PubChem
The list is not random: actives were taken first. Their share in the collection is about 14%.
NS1 inh: blocks influenza NS1 protein function | 270,000 compounds, 0.4% hits | Potency, µM (doses to about 46.1 µM); calls by dose curve; note: actives are rising curves; nearly all actives have a fitted effect of over 50% in size
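A cell-based growth assay was used: compounds that relieve NS1-induced slow growth of budding yeast raise OD600. Assay medium was yeast nitrogen base with ammonium sulphate and -URA supplement, pH 6.0, with 2% galactose.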
Shiga toxin inh: blocks Shiga toxin action in Vero cells | Vero cells, Shiga toxin protein synthesis inhibition reporter | inhibition, % at 38.7 µM | 290,000 compounds, 9.2% hits; in the data active = inhibition mostly above about 28%, no sharp cut-off; inactive = mostly below about 43%
Cycloheximide cs: counter-screen hit for Shiga toxin inhibitors, cycloheximide; cell reporter, cycloheximide protein synthesis inhibition counterscreen; max response, %; 300,000 compounds, 12% hits; in the data active = max response mostly above about 13%, no sharp cut-off; inactive = mostly below about 14%; note: read at 38.3 µM for the half of the compounds with a filed dose
LmPK inhibitor: blocks Leishmania mexicana pyruvate kinase activity; 290,000 compounds, 0.37% hits; Potency, µM (top dose mostly 57.5 µM), most hits filed as inhibitors; AID 1721; Q27686; purified LmPK, Kinase-Glo ATP luminescence, 1 h
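ATP generated from ADP (0.1 mM) and PEP (0.5 mM) by 0.1 nM LmPK over 1 h at room temperature (pH 7.2 imidazole buffer) was detected by coupled luciferase luminescence. Values were normalized to uninhibited and no-enzyme wells.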
FBPA Giardia inh: blocks Giardia fructose-bisphosphate aldolase activity; Potency, µM (highest dose often 59.6 µM), most hits filed as inhibitors; A8B2U2; 290,000 compounds, 0.71% hits; purified Giardia FBPA; note: nearly all actives have a fitted effect of over 55% in size
Target sequence (A8B2U2 whole entry, looked up): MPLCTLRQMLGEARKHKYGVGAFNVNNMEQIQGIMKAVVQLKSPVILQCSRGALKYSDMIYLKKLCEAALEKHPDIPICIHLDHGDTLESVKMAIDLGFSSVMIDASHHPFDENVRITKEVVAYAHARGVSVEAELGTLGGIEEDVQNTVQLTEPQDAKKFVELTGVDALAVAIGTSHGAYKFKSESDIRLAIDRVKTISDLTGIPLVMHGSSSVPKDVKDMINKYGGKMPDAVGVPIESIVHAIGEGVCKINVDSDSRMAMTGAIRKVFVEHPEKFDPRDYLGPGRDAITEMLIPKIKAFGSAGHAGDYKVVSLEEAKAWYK
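40 nM FBPA preincubated 10 min at RT with compound (up to 57.5 uM final), then substrate plus GAPDH/TPI/NAD/arsenate coupling and diaphorase/resazurin added. Fluorescence read after 20 min at RT, 525/598 nm.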
Numbers stand for hits; i = inactive; ? = inconclusive; nt = no result given; [ ] = dose if it differs, or a comment. Unless noted, calls come from the whole dose curve; as a rule, active = well fitted curve in the direction sought with a large enough effect; inconclusive = small, poorly fitted or top-dose-only effect, or another doubt; inactive = no such curve, though single readings can be large; an effect the other way counts as inactive or inconclusive.

SMILES	NS1 inh	Shiga toxin inh	Cycloheximide cs	LmPK inhibitor	FBPA Giardia inh
C(=N\N1CCN(c2ccccc2)CC1)/c1ccccc1	nt	i	i	i	i
C/C(=N\NC(=O)c1ccc(N/N=C(\C)c2ccc(O)cc2)cc1)c1ccc(O)cc1	i	68	40	i	i
COC(=O)c1ccc(C2OCC(C)(C)CO2)cc1	nt	150	49	i	i
O=C(Nc1cccc2cccnc12)c1c(Cl)cc(Cl)cc1Cl	nt	i	i	nt	nt
CCN1CCN(C(=O)c2cccc(OC3CCN(S(=O)(=O)N(C)C)CC3)c2)CC1	i	i	27	i	nt
CC(=O)N/C(=C/c1ccc2c(c1)OCO2)C(=O)Nc1ccccc1	i	80.0	26.6	i	i
Cn1c(C(=O)N2CCc3ccccc3C2)cc2oc3ccccc3c21	i	61	38	i	i
O=C(COC(=O)c1cccnc1Cl)Nc1ccc2c(c1)OCCO2	i	115.5	49.2	i	i
CCOC(=O)c1ccc(N2Cc3ccccc3C2=NC(=O)c2cccs2)cc1	i	i	i	i	i
COc1ccccc1/C=C/C=N/NC(=O)c1ccco1	i	78	32	i	i
CN1CCN(S(=O)(=O)Cc2ccc(Cl)cc2)CC1	i	i	i	i	i
O=C(Nc1cc(-c2ccccc2)[nH]n1)c1ccccc1	i	78.7	33.7	i	i
C=C1C[C@H](OC(=O)C(C)(O)CCl)C2C(=C)C(=O)O[C@@H]2C2C1C[C@H](O)[C@]2(O)CCl (some centres not stated)	nt	nt	nt	nt	i
CCCCN(C)CCCNC(=O)c1cn(C)c2ccc(S(=O)(=O)N(C)C3CCCCC3)cc2c1=O	i	i	i	i	nt
O=C(CC(Sc1ccccc1)c1cccs1)c1ccco1 (configuration not stated)	i	57	26	i	i
CCCc1nn(C)c(C(=O)Nc2ccc(C(C)(C)C)cc2)c1Cl	i	i	i	i	i
COc1ccc(CNC(=O)Cn2ncn3cccc3c2=O)cc1	nt	i	26	i	i
Cc1cc(NC(=O)Nc2cc(Cl)ccc2C)no1	i	i	12.3	i	i
Cc1ccc(NC(=O)c2cc(S(=O)(=O)N3CCOCC3)ccc2F)c(C)c1	i	i	23	i	i
O=C(CC1SC(=O)N(c2ccccc2)C1=O)Nc1cccc2ccccc12 (configuration not stated)	i	i	21	i	i
O=C(Nc1ccc(Cl)cn1)c1ccccc1F	i	88	32	22µM	i
COc1ccc(Cl)cc1Nc1nc(N)c2ccccc2n1	i	nt	25	i	?
O=C(Nc1cccc2ccccc12)c1cnccn1	i	62	31	i	i
CCOC(=O)c1[nH]nc(N)c1NC(=O)c1ccc(Cl)cc1Cl	i	i	26.9	i	i
COC(=O)CSc1nc(-c2ccccc2)cc(-c2ccco2)c1C#N	i	83.3	41.0	i	i
SMILES	NS1 inh	Shiga toxin inh	Cycloheximide cs	LmPK inhibitor	FBPA Giardia inh
COc1ccc(NC(=O)N2CC[C@@]3(CCCN(C(=O)c4csnn4)C3)C2)cc1	nt	nt	nt	nt	i
CCOc1ccc(NC(=O)CC2SC(N)=NC2=O)c([N+](=O)[O-])c1 (configuration not stated)	nt	i	i	i	i
Cc1nc(NCc2ccccc2)sc1C(=O)Nc1ccccc1	nt	50	26	i	i
Cc1ccc(NC(=O)NC2CCCCC2)cc1Cl	i	59	34	i	i
CCOC(=O)c1csc(NC(=O)C2CCCCC2)n1	i	59	26	i	i
COc1ccc(C2=Nn3c(nnc3-c3cc(OC)ccc3OC)SC2)cc1	nt	i	i	nt	i
Cc1cc(Br)ccc1S(=O)(=O)n1ccnc1C	i	i	i	i	i
Cc1cc(=O)[nH]c(N/N=C/c2ccc(Br)s2)n1	i	i	27	i	i
COc1cc(OC)cc(C(=O)/C=C2\Sc3ccccc3N2C)c1	i	42	41	i	i
CC1=NC(=O)C(N=Nc2cccc(C(=O)O)c2)N1c1ccccc1 (configuration not stated)	i	104.5	34.9	i	i
CC(O)[C@@H](O)[C@H]1CNc2nc(N)[nH]c(=O)c2N1 (some centres not stated)	i	nt	nt	nt	i
N=c1oc2ccccc2cc1-c1nc2ccccc2c(=O)[nH]1	i	59.8	i	i	i
CCOC(=O)c1nnn2c1nc(N1CCOCC1)c1ccccc12	i	i	i	i	i
Cn1ncc([N+](=O)[O-])c1C(=O)Nc1ccc(-c2nc3ccccc3[nH]2)cc1	i	48	42	i	i
C=CCc1c(C)[nH]c2ccc(C)cc2c1=O	i	70	31	i	i
CCOC(=O)Cc1csc(NC(=O)c2c(-c3ccccc3)noc2C)n1	i	i	i	i	i
COc1ccc(-n2nc3c(c2NC(=O)COc2cccc(OC)c2)CS(=O)(=O)C3)cc1	i	i	i	i	nt
Cc1ccc(CSc2nccc(-c3c(C)nc4ccccn34)n2)cc1	i	i	i	i	i
Nc1nc(NCCOCCO)nc(N2CCCCCC2)c1[N+](=O)[O-]	i	i	i	i	i
O=C(OCC(=O)N1CCOCC1)c1ccc2c(c1)OCCO2	i	i	i	i	i
CCOc1ccc(C(=O)NCC(=O)NCCOc2ccc(C)cc2)cc1	i	i	i	i	i
Cc1ccc(C(=O)Nc2ccc(N3CCN(C)CC3)nc2)cc1	nt	i	32	i	i
Cc1nn(Cc2c(Cl)cccc2Cl)c(C)c1NC(=O)/C=C/c1cnn(C)c1C	i	i	i	i	i
CCn1ncc(/C=N\NC(=O)c2ccc3c(c2)c(C)c(C)n3Cc2ccccc2)c1C	i	i	i	i	i
O=C(NN1C(=O)C2C3C=CC(C3)C2C1=O)c1ccccc1 (configuration not stated)	i	i	i	i	i
SMILES	NS1 inh	Shiga toxin inh	Cycloheximide cs	LmPK inhibitor	FBPA Giardia inh
COc1ccc(-n2ncc3c(NCC(C)C)ncnc32)cc1	i	i	i	i	i
COc1ccc(C(=O)N2CCC3(CCCN(C(=O)Nc4cccc(C#N)c4)C3)CC2)cc1	nt	nt	nt	nt	i
COc1ccc(NC(=O)Cc2nnc(SCC(=O)c3ccccc3)n2C)cc1	i	i	i	i	nt
Cc1ccnc(NC(=O)c2ccc(Cl)s2)c1	i	70	53	i	i
Cc1nn(-c2ccccc2)c(N)c1-c1ccccc1	nt	64.2	38.3	i	i
O=C(NCC1CCCO1)c1cccc(Oc2ccc([N+](=O)[O-])cc2)c1 (configuration not stated)	i	50.1	23.8	i	nt
Nc1nc(Cl)cc(NCCO)n1	i	nt	nt	nt	nt
CC(=O)N1CCN(C(=O)c2ccc(C(=O)c3ccccc3)cc2)CC1	i	i	i	i	i
CC(C)CC(NC(=O)NC(CCC(=O)O)C(=O)O)C(=O)O (configuration not stated)	nt	i	i	nt	i
CC1(C)CCC2=C(O1)c1ccccc1C(=O)C2=O	i	nt	nt	nt	1.58µM
Cc1ccc(CC2C(=O)N(c3ccc(C)cc3)C(=O)C2C)cc1 (configuration not stated)	nt	80	47	i	i
